DAX1 inh-1 = NR0B1 (DAX1) inhibition | HEK293 Gal4-DAX1 luciferase reporter, luminescence | inhibition, % at 6.75 µM | P51843 | actives 0.99% (n = 340,000);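 active means inhibition above the mean over all tested compounds plus 3 SD, cut at about 4.2% in these data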;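 further: inhibition shows as a rise in luminescence from relieved DAX1 repression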
Target sequence (P51843 207-470 limits assumed): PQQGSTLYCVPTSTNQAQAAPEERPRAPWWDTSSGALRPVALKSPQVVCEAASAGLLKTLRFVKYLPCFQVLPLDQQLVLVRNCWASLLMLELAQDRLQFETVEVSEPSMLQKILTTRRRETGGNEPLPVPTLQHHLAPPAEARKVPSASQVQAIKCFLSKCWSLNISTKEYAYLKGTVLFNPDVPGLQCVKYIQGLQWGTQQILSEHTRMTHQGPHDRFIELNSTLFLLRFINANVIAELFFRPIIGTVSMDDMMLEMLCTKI
NR1D1 modulator = Rev-erb alpha (human) modulation; activity, % at 10 µM; P20393; Rev-erbα–FITC-DNA binding, fluorescence polarization, 90 min; actives 0.79% (n = 370,000); AID 1259318;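 active means activity above about 14%, limit read from the data; passing the limit was not always enough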
DAX1 inh-2 = DAX1 (NR0B1) inhibition, primary screen | actives 1.1% (n = 370,000) | AID 652010 | inhibition, % at 6.8 µM | HEK293T StAR-luciferase reporter, SF-1/DAX-1 repression relief;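 active means inhibition above the mean over all tested compounds plus 3 SD, cut at about 3.6% in these data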;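 further: higher inhibition means more luminescence from relief of DAX-1 repression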
hcDAF-12 act = H. contortus DAF-12 activation, primary screen. HEK293 hcDAF-12 lit1-tk-luc reporter, luminescence; 0% DMSO, 100% Δ7-dafachronic acid. activation, % at 6.8 µM. actives 1.4% (n = 370,000);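 active means activation above the mean of all tested compounds plus 3 SD, cut at about 5.5% in these data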
hgDAF-12 ag = hgDAF-12 agonism, primary luciferase screen. HEK293 GAL4-hgDAF12 UAS-luciferase reporter, agonist luminescence; normalized to butyrate control. activation, % at 6.8 µM. actives 1.8% (n = 370,000). AID 687014;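 active means activation above a cutoff set at the mean of all screened compounds plus 3 SD, cut at about 10% in these data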
ssDAF12 agonist = S. stercoralis DAF-12 activation, primary screen; AID 652126; HEK293 ssDAF-12/GRIP1 lit1-tk-luc reporter, luminescence; % of 3 µM dafachronic acid response; activation, % at 6.8 µM; actives 1% (n = 370,000);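 active means activation above the mean over all tested compounds plus 3 SD, cut at about 0.9% in these data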
Of the large screens only hits and unclear results are named; the others gave an inactive call. Hits are enriched below; roughly 4.8% of the tested compounds scored in any of these assays.

C=CCN1C(=O)[C@@H](CC(=O)NCc2cccs2)[C@]2(C(=O)OCC)CCCCC/C=C/12	none (no result: DAX1 inh-1)
CCCOc1ccc(C(=O)CCNc2cccc(Cl)c2)cc1	ssDAF12 agonist 1.4
O=c1nc(Nc2ccccc2)oc2ccccc12	DAX1 inh-1 5.8
Cc1ccc(NC(=S)/N=C(\N)Nc2nc(C)c3cc(C)ccc3n2)c(C)c1	none
Cc1ccc(NC(=O)CSc2nnc(-c3ccncc3)o2)cc1	none
COc1ccc(/C=N/NC(=O)CN2CCCC2)cc1	none
C[C@@H]1C(=O)N2N=Cc3cc4ccccc4cc3[C@H]2N2N=Cc3cc4ccccc4cc3[C@@H]12	none (no result: DAX1 inh-1)
CC(=O)N(CCCN(C)C)CCC(C)CCC=C(C)C (stereo unspecified)	ssDAF12 agonist 1.1
Cc1nn(-c2ccccc2)c2sc(C(=O)N3CCN(Cc4ccc(F)cc4)CC3)cc12	none (no result: DAX1 inh-1)
COc1ccc(NC(=O)C(=O)NCCC2CCCCN2S(=O)(=O)c2cccs2)cc1 (stereo unspecified)	none
CCOC(=O)c1sc(NC(=O)c2ccc(CC)s2)nc1C	none
CCCCCCCCN1C(=O)[C@@H](CC(=O)NCCC(C)C)C[C@@]2(C(=O)OC)C1=C[C@H](C(C)(C)C)O[C@@H]2C	none (no result: DAX1 inh-1)
Cc1ccsc1/C=N/Nc1ccc(C(=O)O)cc1	hcDAF-12 act 6.4
Oc1ccc2ccccc2c1C=Nc1ccc(Cl)cn1	ssDAF12 agonist 1.3
Nc1cc2c(cc1Br)-c1ccc(F)cc1C2O (stereo unspecified)	hgDAF-12 ag 12
Fc1cccc(F)c1[B-](F)(F)F	hgDAF-12 ag 11
O=c1[nH]c2cc3c(cc2cc1CN(Cc1cccnc1)Cc1nnnn1Cc1ccco1)OCCO3	none
CCC(C)OC(=O)c1[nH]c2c(c1C)C(=O)CC(c1ccc(N(C)C)cc1)C2 (stereo unspecified)	hgDAF-12 ag 11.3
O=C(Nc1ccc(N2CCOCC2)c(Cl)c1)c1ccc(F)cc1	DAX1 inh-1 5.2
O=[N+]([O-])c1cc(Oc2cccnc2)cc([N+](=O)[O-])c1	DAX1 inh-1 4.4
Cc1nn(-c2ccccc2)cc1/C=N/O	DAX1 inh-1 5.2
COC(=O)[C@]12C[C@H](CC(=O)NCc3ccc(C)o3)C(=O)N(Cc3ccco3)C1=C[C@H](C(C)(C)C)O[C@@H]2C	none (no result: DAX1 inh-1)
N=c1oc2ccc(Cl)cc2cc1C(=O)Nc1ccc(F)cc1	DAX1 inh-1 5.5
NNC(=O)Cn1nnc(-c2ccc(C(F)(F)F)cc2)n1	ssDAF12 agonist 0.9 (no result: DAX1 inh-1)
COc1ccc(C(=O)NCCSc2ccccn2)cc1	hcDAF-12 act 6.4, hgDAF-12 ag 12
O=C(NCCNc1ccc([N+](=O)[O-])cc1)c1ccco1	DAX1 inh-1 4.5
Cc1ccc(/C=C/C(=O)NC2=NCCS2)cc1	DAX1 inh-2 6.4, hcDAF-12 act 8.0, hgDAF-12 ag 17.2, ssDAF12 agonist 1.4
CCN=C1NC(CCc2ccccc2)C(C(=O)OC)=C(C)N1Cc1ccccc1C(F)(F)F (stereo unspecified)	none (no result: DAX1 inh-1)
COCc1[nH]nc2c1C(c1ccc(C)cc1)N(Cc1ccccc1)C2=O (stereo unspecified)	none (no result: DAX1 inh-1)
CCCn1nnc(NC(=O)c2cc3ccccc3o2)n1	DAX1 inh-1 5.7
C=CCN(C)CC#Cc1ccc(C)cc1	none (no result: DAX1 inh-1)
CN(Cc1cn(Cc2ccccc2)nn1)S(=O)(=O)c1ccc(F)cc1Br	none (no result: DAX1 inh-1)
COC(=O)C[C@@H]1CC[C@@H]2[C@H](COc3ccc(NC(=O)Nc4c(C)noc4C)cc3C(=O)N2C)O1	none (no result: DAX1 inh-1)
CC(C)(C)N(Cc1cn(Cc2ccccc2)nn1)S(=O)(=O)c1ccc(F)cc1Br	none (no result: DAX1 inh-1)
FC(F)(F)C1=NNC(c2ccc3ccccc3c2)=NN1	hgDAF-12 ag 12
O=C(CN1C(=O)C2CC=CCC2C1=O)Nc1ccccc1N1CCCC1 (stereo unspecified)	none
Cc1ccc(-c2nc3ccccc3n2C)o1	DAX1 inh-2 3.8, hgDAF-12 ag 11
Cc1ccc(C(=O)NC(=S)N(C)C2CCCCC2)cc1	hgDAF-12 ag 10.5
Cc1cc(C)cc(NC(=O)C2CCCN(c3ncccn3)C2)c1 (stereo unspecified)	none

High-throughput results as filed in PubChem BioAssay.
